Laboratory results from PubChem BioAssay (NCI).
Compounds without any hit were thinned out: in the full panel of roughly 83,000, 20% have a hit.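 For each line, cells grew in 96-well plates with the test compound present at a single concentration for 48 hours.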 Unmarked numbers belong to inactive results. Active and inactive are the calls of the source. The calls were made as follows: active = growth percent below 10; inactive = the rest.

Tested on: MDA-MB-231 breast
Assay: NCI-60 one-dose screen, 48 h (100 = growth as untreated, 0 = no growth, -100 = all killed)
Conditions: 10 µM unless noted

First: N#CC1=C(N)Oc2c(c(N)nn2-c2ccccc2)C1c1ccc(Cl)cc1Cl (stereo not drawn)
Second: N#CC1=C(N)Oc2c(c(N)nn2-c2ccccc2)C1c1ccc(Cl)cc1 (stereo not drawn)
The growth of the first is higher: 97.4% for the first, 87.5% for the second.

Compared with `C=C(C)[C@@H]1CC[C@]2(C=O)CC[C@]3(C)[C@H](CC[C@@H]4[C@@]5(C)C/C(=C/c6cccnc6)C(=O)C(C)(C)[C@@H]5CC[C@]43C)[C@@H]12`, `C=C(C)[C@@H]1CC[C@]2(/C=N/Nc3ccncc3)CC[C@]3(C)[C@H](CC[C@@H]4[C@@]5(C)CCCNC(C)(C)[C@@H]5CC[C@]43C)[C@@H]12` is higher in growth: 93.8% for the first, 101% for the second.

Going from `C=C(C)[C@@H]1CC[C@]2(C(=O)N3CCN(CC)CC3)CC[C@]3(C)[C@H](CC[C@@H]4[C@@](C)(CCC(=O)N5CCN(CC)CC5)[C@H](C(=C)C)CC[C@]43C)[C@@H]12` to `C=C(C)[C@@H]1CC[C@]2(CN)CC[C@]3(C)[C@H](CC[C@@H]4[C@@]5(C)CCC(=O)NC(C)(C)[C@@H]5CC[C@]43C)[C@@H]12`, the growth rises from 58.6% to 58.7%.

Going from `N#CC1=C(N)Oc2c(sc3c(F)cccc23)C1c1ccc(Cl)cc1` (stereo not drawn) to `COc1ccc(C2C(C#N)=C(N)Oc3c2sc2c(F)cccc32)cc1` (stereo not drawn), the growth falls from 43.5% to 41%.

Going from `Cc1ccnc2c(OCc3ccccc3)cccc12` to `Cc1ccccc1-c1nc(C(Cl)Cl)nc2cc(-c3ccccc3)nn12`, the growth falls from 72.1% to 44.9%.

Compared with `C=CC(=O)N[C@H](Cc1ccc(-c2cc(Cl)cc(Cl)c2)cc1)[C@H](O)[C@@H](O)C(=O)O`, `COc1ccc2[nH]c(-c3ccc(Cl)cc3)cc(=O)c2c1` is lower in growth: 98.9% for the first, 95.6% for the second.

Going from `C=COCCCCCCCCCCCCCCCCCC` to `CCCCC/C(=C\c1ccccc1)C1OC(C)C(C)O1` (stereo not drawn), the growth rises from 90.4% to 99.7%.

First: CN1CCN(c2nc(-c3csc(-c4cccs4)n3)cc3ccccc23)CC1
Second: COc1ccc2c(c1)c(-c1nc(-c3c[nH]c4ncccc34)cs1)cn2CCNC(=O)OC(C)(C)C
The growth of the first is lower: 41.6% for the first, 53.2% for the second.

First: O=C(O[C@@H]1Cc2c(O)cc(O)cc2O[C@@H]1c1cc(O)c(O)c(O)c1)c1cc(O)c2c(c1)OCO2
Second: COc1cc(-c2cc3ncccc3c3[nH]c(=O)c4cccnc4c23)cc(OC)c1OC
The growth of the first is higher: 101% for the first, 36.7% for the second.

Going from `C/C(Cc1ccc(Cl)cc1)=C(/c1ccc(Cl)cc1)c1ccc(OCCN2CCCC2)cc1` to `CN(CSc1ccc(Cl)cc1)c1ccc(CSc2ccc(Cl)cc2)cc1`, the growth falls from 89.2% to 22.2%.

First: Cc1cc(N(CCCNc2ccnc3cc(Cl)ccc23)Cc2ccco2)nc(N2CCOCC2)n1
Second: COc1cc2c(cc1-c1c(C)noc1C)ncc1nc(C3CCCCC3)n([C@@H](C)COC(F)F)c12
The growth of the first is higher: 58.5% for the first, 41% for the second.

Compared with `CC1(C)NC2=C(C(Nc3cccnc3)N1)C(c1ccc([N+](=O)[O-])cc1)C(C(=O)c1ccc(N=[N+]=[N-])cc1)O2` (stereo not drawn), `Cc1ccc(S(=O)(=O)Nc2ccc(-c3cc(-c4cccc(F)c4)c(C#N)c(=O)[nH]3)cc2)cc1` is lower in growth: 102% for the first, 87.4% for the second.

First: COc1cc(/C=C/c2cc(/C=C/c3ccc(O)c(OC)c3)n(-c3ccccc3)c(=O)n2)ccc1O
Second: COc1ccc(/C=C(\C#N)c2cc3ccccc3n2S(C)(=O)=O)cc1
The growth of the first is lower: 61.4% for the first, 85.4% for the second.

Going from `CCN1CCN(C(=O)[C@]23CC[C@@H](C)[C@H](C)[C@H]2C2=CC[C@@H]4[C@@]5(C)C/C(=C/c6cccc(OC)c6OC)C(=O)C(C)(C)[C@@H]5CC[C@@]4(C)[C@]2(C)CC3)CC1` to `CC1(C)[C@@H](O)CC[C@]2(C)[C@H]3CC[C@@H]4[C@H]5[C@H](C(=O)/C=C/c6ccc(C(F)(F)F)cc6)CC[C@]5(CO)CC[C@@]4(C)[C@]3(C)CC[C@@H]12`, the growth rises from 36.5% to 71.4%.

First: CC(=O)OC[C@]12CC[C@@H](/C(C)=N/O)[C@@H]1[C@H]1CC[C@@H]3[C@@]4(C)CCCNC(C)(C)[C@@H]4CC[C@@]3(C)[C@]1(C)CC2
Second: Brc1cnc2[nH]cc(-c3nnc(-c4ccccc4)o3)c2c1
The growth of the first is higher: 82.7% for the first, 63% for the second.

In the case of `CCN1CCN(C(=O)[C@]23CCC(C)(C)C[C@H]2C2=CC[C@@H]4[C@@]5(C)CC/C(=N/O)C(C)(C)[C@@H]5CC[C@@]4(C)[C@]2(C)CC3)CC1`, the growth is reported as 9.19% (active).
In the case of `O=C1c2cccc3cccc(c23)C(=O)N1CC#Cc1ccc2c3c(cccc13)C(=O)N(CCN1CCNCC1)C2=O`, the growth is reported as 7.95% (active).
`COc1cc2ncnc(Nc3ccc(Oc4ccnc(C)c4)c(C)c3)c2cc1NC(=O)CC1CCSS1` (stereo not drawn) was tested, and the growth was -27.8% (active).
In the case of `O=C1/C(=C\C(Cl)=C/c2ccc([N+](=O)[O-])cc2)SC(=S)N1CCc1ccc(O)cc1`, the growth is reported as 6.88% (active).
`Brc1ccc2c(c1)c(-c1nc(-c3c[nH]c4ncccc34)cs1)cn2CCCN1CCCCC1` was tested, and the growth was -43.3% (active).
In the case of `Cn1c(/C(C#N)=C/c2ccc3ccccc3c2)cc2ccccc21`, the growth is reported as 5.53% (active).
`CCNCCCn1c2c(c3ccc([N+](=O)[O-])cc3c1=O)C(=O)c1cc(OC)cnc1-2` was tested, and the growth was -32.6% (active).
For `CCN1CCN(C(=O)[C@]23CCC(C)(C)C[C@@H]2C2=CC[C@@H]4[C@@]5(C)C/C(=C/c6ccncc6)C(=O)C(C)(C)[C@@H]5CC[C@@]4(C)[C@]2(C)CC3)CC1`, the growth was -59.9% (active).
